Screening data from PubChem BioAssay.
CHX counter: counter-screen hit for Shiga toxin inhibitors, cycloheximide | max response, % | cell reporter, cycloheximide protein synthesis inhibition counterscreen | 300,000 compounds, 12% hits; in the data active = max response mostly above about 13%, no sharp cut-off; inactive = mostly below about 14%; also: read at 38.3 µM for the half of the compounds with a filed dose
Shiga toxin inh: Shiga toxin inhibition. Vero cells, Shiga toxin protein synthesis inhibition reporter. inhibition, % at 38.7 µM. 290,000 compounds, 9.2% hits. AID 2315; in the data active = inhibition mostly above about 28%, no sharp cut-off; inactive = mostly below about 43%
Pf growth 96h: P. falciparum growth inhibition at 96 hours | Potency, µM (doses to about 28.7 µM), hits mostly inhibitors | P. falciparum luciferase reporter growth, 96 h | 320,000 compounds, 6.9% hits
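P. falciparum expressing integrated firefly luciferase, in erythrocytes at 2% hematocrit, 0.05% parasitemia, incubated with compounds 96 h at 37 C, 5% CO2. Growth inhibition read as loss of luminescence; two-generation exposure targets delayed-death apicoplast inhibitors.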
Pf growth 48h: P. falciparum growth inhibition at 48 hours (one generation) | AID 504832 | P. falciparum luciferase growth in erythrocytes, 48 h | 310,000 compounds, 5.9% hits | Potency, µM (highest dose often 28.7 µM), usual class: inhibitors
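Growth was read as firefly luciferase luminescence after a 48 h, 37 C, 5% CO2 exposure of compounds to reporter-bearing P. falciparum cultures (0.1% parasitemia, 2% hematocrit final) in Albumax-supplemented RPMI 1640.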
NS1 function inh: blocks influenza NS1 protein function. Potency, µM (doses to about 46.1 µM). 270,000 compounds, 0.4% hits; calls by dose curve; also: actives are rising curves; nearly all actives have a fitted effect of over 50% in size
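Read-out: OD600 growth recovery of NS1-expressing budding yeast. Cells grown overnight at 30C in -URA glucose medium, washed, resuspended and diluted 1:100 in 2% galactose assay medium, pH 6.0. Same strain lacking NS1 served as positive control.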
Large screens that a line does not name were inactive. Hits are enriched below; roughly 21% of the tested compounds scored in any of these assays. Unless noted, calls follow the shape of the dose curve; as a rule, active = well fitted inhibition curve with a large enough effect; inconclusive = small, poorly fitted or top-dose-only effect, or another doubt; inactive = no such curve, though single readings can be large or run the other way.

COC(=O)c1sccc1-c1ccc(/C=N/OC(=O)c2cccs2)o1	Pf growth 48h inconclusive
Cc1cc(-c2ccc(C(C)C)c(S(=O)(=O)NCc3ccco3)c2)on1	CHX counter 30.1, Shiga toxin inh 33.9, Pf growth 96h inconclusive
Cc1onc(-c2ccccc2)c1C(=O)NC(C)CCc1ccccc1 (centres undefined)	none
COc1ccc(/C=C/C2=CC(C)(C)NC(=S)N2)cc1	Pf growth 96h 9.3µM, Pf growth 48h inconclusive (no result: NS1 function inh)
COc1cc(CNCCNC(=O)c2nonc2N)ccc1OCc1ccc(Cl)nc1	Pf growth 96h inconclusive, Pf growth 48h inconclusive
CCOc1ccc(CCN2C(=O)C(=O)N([C@H](CCCN(C)Cc3ccccc3)CNCc3ccccc3)C[C@@H]2C(C)C)cc1	Pf growth 96h 3.7µM, Pf growth 48h 9.3µM
Cc1ccc(NC(=S)NCc2ccc(Cl)cc2)c(OC(F)F)c1	Pf growth 96h 4.1µM, Pf growth 48h inconclusive
Cc1ccccc1C1c2[nH]c3ccccc3c2C[C@H]2C(=O)N(c3ccccc3C(=O)NCCCN3CCOCC3)C(=O)N12 (some centres undefined)	Pf growth 96h 12µM, Pf growth 48h inconclusive
COc1ccc(-c2nc(CS(=O)CC(=O)NCCCN3CCOCC3)c(C)o2)cc1OC (centres undefined)	Pf growth 96h inconclusive
Cc1ccsc1C(=O)C1CCCN(Cc2cccc(OCCO)c2)C1 (centres undefined)	none
CC1=CC(=C(C#N)c2nc3ccccc3s2)C=C(C)N1Cc1ccco1	Pf growth 48h 3.3µM (no result: Pf growth 96h)
COc1ccc(-c2nc3ccccc3nc2-c2ccccc2)cc1	Pf growth 48h inconclusive
COC(=O)C1=C(c2ccccc2OCc2ccccc2)C[C@@H]2CC[C@H]1N2C(=O)NCc1ccc(OC)c(OC)c1	Pf growth 96h inconclusive, Pf growth 48h 13µM (no result: CHX counter, Shiga toxin inh, NS1 function inh)
O=C(NCCCN1CCCC1=O)c1ccccc1NS(=O)(=O)c1ccc(Br)cc1	Pf growth 96h inconclusive (no result: Pf growth 48h)
Cc1ccccc1Cn1c(=O)n(CCCC(=O)NCc2ccco2)c(=O)c2ccccc21	CHX counter 14.2, Pf growth 96h inconclusive, Pf growth 48h inconclusive
O=C1CCCc2nc(N3CCCCC3)sc21	CHX counter 30, Shiga toxin inh 51
COCc1cc(C)nc2sc(C(=O)Nc3nccs3)c(N)c12	CHX counter 42 (no result: Pf growth 48h)
O=C(Cc1ccccc1)Nc1ccc(N2CCCCC2)cc1	CHX counter 31, Shiga toxin inh 83
CC(C)C(=O)N1CCN(CCN=Cc2c(O)n(C)c(=O)n(C)c2=O)CC1	Pf growth 96h 13.1µM, Pf growth 48h inconclusive
C=C(C)Cn1c(=O)c2c(nc3n2CCN3c2cccc(Cl)c2C)n(C)c1=O	Pf growth 96h inconclusive, Pf growth 48h 9.3µM
O=C(CCn1nnc(-c2cccs2)n1)NC1CCCCC1	none
COc1ccc2c(COC(=O)CC3Sc4ccccc4NC3=O)cc(=O)oc2c1 (centres undefined)	CHX counter 20, Pf growth 96h inconclusive, Pf growth 48h inconclusive
Cc1cccc(-c2c3c(=O)n(C)c(=O)n(C)c3cn2CC2CCCO2)c1 (centres undefined)	none
COc1ccc(/C=C/c2ccc3cccc(O)c3n2)c(OC)c1OC	CHX counter 39.0, Shiga toxin inh 113.1
CCCn1c(N)c(C(=O)CSc2nc3ncc(Cl)cc3[nH]2)c(=O)[nH]c1=O	Pf growth 96h inconclusive (no result: CHX counter, Shiga toxin inh, NS1 function inh)
COCc1cc(C)nc2sc(C(=O)Nc3ccccc3OC)c(N)c12	Pf growth 96h inconclusive
CCc1ccccc1NC(=O)NNC(=O)CCc1ccc(OC)cc1	Pf growth 48h inconclusive
Cc1c(OC(C)C(=O)O)ccc2c3c(c(=O)oc12)CCCC3 (centres undefined)	Pf growth 96h 10µM
COc1ccc(CCNC(=O)c2ccc(-c3ccc([N+](=O)[O-])cc3Cl)o2)cc1	none
O=C(O)c1cccc(OCc2ccccc2Cl)c1	CHX counter 111.1, Shiga toxin inh 121.5, Pf growth 96h inconclusive
CN(C)c1ccc(O)c2c1CC1CC3[C@@H](N(C)C)C(=O)C(C(N)=O)=C(O)[C@]3(O)C(=O)C1=C2O (some centres undefined)	Pf growth 96h 0.329µM, Pf growth 48h 4.65µM
CCOC(=O)N1CCN(C(=O)c2ccccc2N(Cc2ccccc2)S(=O)(=O)c2ccccc2)CC1	Pf growth 48h 4.7µM
O=C(C(=O)N1CCN(c2ccc([N+](=O)[O-])cc2)CC1)c1cn(CC(=O)N2CCOCC2)c2ccccc12	Pf growth 96h inconclusive
CC(=O)Nc1ccc(NC(=O)c2c(C)noc2C)cc1	Pf growth 96h inconclusive, Pf growth 48h 4.7µM
Cc1cc(/C=C2\C(=O)NC(=O)N(c3cccc(Br)c3)C2=O)c(C)n1C	none
Cn1nccc1C(=O)N1CCC(Cc2ccccc2)CC1	Pf growth 96h inconclusive
COC(=O)CSc1nnc(CSc2nc(C)cc(C)n2)n1Cc1ccco1	none (no result: Pf growth 96h)
CC1CCCCC1NC(=O)CCCn1c(=S)[nH]c2ccccc2c1=O (centres undefined)	Pf growth 96h 15µM, Pf growth 48h inconclusive (no result: NS1 function inh)
COc1ccc(C2N(c3cc(C)on3)C(=O)C3CCCN32)cc1 (centres undefined)	Pf growth 96h 3.3µM
CC/C(=N\O)c1c(O)c2c(n(-c3ccccc3)c1=O)CCCC2	none
C=C1c2c(Cl)ccc(O)c2C(O)=C2C(=O)[C@@]3(O)C(O)=C(C(N)=O)C(=O)[C@@H](N(C)C)[C@@H]3[C@@H](O)[C@H]12	Pf growth 96h 0.721µM, Pf growth 48h 4.05µM (no result: CHX counter, Shiga toxin inh, NS1 function inh)
Cc1ccc(OCCCCN2CCCC(C)C2)c([N+](=O)[O-])c1 (centres undefined)	Pf growth 96h inconclusive, Pf growth 48h inconclusive
CC(C)(C)CN1C(N)=NC[C@@H]1Cc1ccc(O)cc1	Pf growth 96h inconclusive, Pf growth 48h inconclusive
CC1=C(C)/C(=N\OS(=O)(=O)c2ccccc2)C=CC1=O	Pf growth 96h 13µM (no result: Pf growth 48h)
O=C(c1cccs1)N1CCC(Cc2ccccc2)CC1	Pf growth 48h 8.3µM
CCCCNC(=S)NNC(=O)c1nn(C)c(C)c1Cl	CHX counter 29, Shiga toxin inh 74
CCOc1ccc(NC(=O)CNC(=O)c2ccco2)cc1	CHX counter 18.0, Pf growth 96h inconclusive
Cc1cccc(NNC(N)=S)c1C	none
O=c1c2ccccc2nc(/C=C/c2cccc(Br)c2)n1CCCO	Pf growth 96h 13µM, Pf growth 48h inconclusive
Nc1c(-c2ccsc2)cnc2ncnn12	Pf growth 96h inconclusive (no result: NS1 function inh)
Nc1c(-c2cccs2)cnc2c(-c3ccc(F)cc3)cnn12	CHX counter 43, Shiga toxin inh 118
O=C(CN1CCc2ccccc21)Nc1ccc2c(c1)OCCCO2	none (no result: CHX counter, Shiga toxin inh, NS1 function inh)
O=C(CNS(=O)(=O)c1cccc(Br)c1)NCC1CCCCC1	none
NC(=O)Cc1nc(-c2ccc(Br)cc2)cs1	Shiga toxin inh 37
CC(=O)NC(NC(=S)Nc1ccc(N=Nc2ccccc2C)cc1C)C(Cl)(Cl)Cl (centres undefined)	CHX counter 29, Shiga toxin inh 114, Pf growth 48h inconclusive
COc1ccc(S(=O)(=O)N2CC(C)OC(C)C2)cc1C(=O)N1CCCCC1 (centres undefined)	none
Cc1cc(C)c(NC(=O)Cn2c(=O)n(Cc3ccco3)c(=O)c3ccccc32)c(C)c1	Pf growth 48h 13.1µM
COc1ccc(C2c3c(ccc4ccccc34)Oc3ncn4nc(Cc5ccccc5)nc4c32)cc1OC (centres undefined)	Pf growth 96h 1.47µM, Pf growth 48h 1.65µM
CCC(C)C(=O)OC1CC(O)C=C2C=CC(C)C(CCC(O)CC(O)CC(=O)O)C21 (centres undefined)	none (no result: CHX counter, Shiga toxin inh, NS1 function inh)
COc1ccc(-n2nc(C(=O)NCC(=O)N(C)Cc3ccccc3)c3ccccc3c2=O)cc1OC	Pf growth 48h inconclusive
CCN(CC(=O)Nc1ccccc1C(F)(F)F)C(=O)c1ccc(N2C(=O)CCC2=O)cc1	none
O=C(c1cc(F)c(F)cc1Cl)N1CCCc2ccccc21	Pf growth 96h inconclusive
CNC(=O)c1c(NC(=O)CCS(=O)(=O)c2ccc(C)cc2)sc(C)c1C	none (no result: CHX counter, Shiga toxin inh, NS1 function inh)
CCCCc1ncc(CN2CCC(n3nccc3NC(=O)c3ccccc3Cl)CC2)[nH]1	Pf growth 96h inconclusive
